T1: ALDOA 1-364 Glycolytic (domain begin residue: 1, domain end residue: 364), P04075
T1 chain: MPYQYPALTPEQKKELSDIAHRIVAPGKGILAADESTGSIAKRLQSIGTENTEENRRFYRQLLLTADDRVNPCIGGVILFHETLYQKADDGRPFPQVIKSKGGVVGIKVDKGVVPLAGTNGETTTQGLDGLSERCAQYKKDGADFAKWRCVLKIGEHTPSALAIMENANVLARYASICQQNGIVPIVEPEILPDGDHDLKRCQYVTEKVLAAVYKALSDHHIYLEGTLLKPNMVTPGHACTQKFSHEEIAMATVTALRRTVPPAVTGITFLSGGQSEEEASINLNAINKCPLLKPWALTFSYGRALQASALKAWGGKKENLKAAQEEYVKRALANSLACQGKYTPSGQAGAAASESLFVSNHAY

T2: BTN1A1 285-479 SPRY (domain begin residue: 285, domain end residue: 479), Q13410
T2 chain: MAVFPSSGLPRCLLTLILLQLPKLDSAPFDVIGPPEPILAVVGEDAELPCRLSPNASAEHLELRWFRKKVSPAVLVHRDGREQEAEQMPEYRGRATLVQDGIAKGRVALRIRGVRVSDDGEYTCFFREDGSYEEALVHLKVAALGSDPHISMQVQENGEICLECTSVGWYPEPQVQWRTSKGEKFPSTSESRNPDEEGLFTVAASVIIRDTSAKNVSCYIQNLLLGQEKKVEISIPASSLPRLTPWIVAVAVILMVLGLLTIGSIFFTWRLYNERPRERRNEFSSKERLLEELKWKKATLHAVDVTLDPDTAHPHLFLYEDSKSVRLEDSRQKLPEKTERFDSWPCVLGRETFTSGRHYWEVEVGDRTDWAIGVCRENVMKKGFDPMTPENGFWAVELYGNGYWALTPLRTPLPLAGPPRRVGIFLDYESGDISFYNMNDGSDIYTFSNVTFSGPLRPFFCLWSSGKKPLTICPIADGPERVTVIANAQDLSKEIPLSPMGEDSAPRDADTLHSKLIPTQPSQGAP

T3: ARID4A 568-634 Tudor-knot (domain begin residue: 568, domain end residue: 634), P29374
T3 chain: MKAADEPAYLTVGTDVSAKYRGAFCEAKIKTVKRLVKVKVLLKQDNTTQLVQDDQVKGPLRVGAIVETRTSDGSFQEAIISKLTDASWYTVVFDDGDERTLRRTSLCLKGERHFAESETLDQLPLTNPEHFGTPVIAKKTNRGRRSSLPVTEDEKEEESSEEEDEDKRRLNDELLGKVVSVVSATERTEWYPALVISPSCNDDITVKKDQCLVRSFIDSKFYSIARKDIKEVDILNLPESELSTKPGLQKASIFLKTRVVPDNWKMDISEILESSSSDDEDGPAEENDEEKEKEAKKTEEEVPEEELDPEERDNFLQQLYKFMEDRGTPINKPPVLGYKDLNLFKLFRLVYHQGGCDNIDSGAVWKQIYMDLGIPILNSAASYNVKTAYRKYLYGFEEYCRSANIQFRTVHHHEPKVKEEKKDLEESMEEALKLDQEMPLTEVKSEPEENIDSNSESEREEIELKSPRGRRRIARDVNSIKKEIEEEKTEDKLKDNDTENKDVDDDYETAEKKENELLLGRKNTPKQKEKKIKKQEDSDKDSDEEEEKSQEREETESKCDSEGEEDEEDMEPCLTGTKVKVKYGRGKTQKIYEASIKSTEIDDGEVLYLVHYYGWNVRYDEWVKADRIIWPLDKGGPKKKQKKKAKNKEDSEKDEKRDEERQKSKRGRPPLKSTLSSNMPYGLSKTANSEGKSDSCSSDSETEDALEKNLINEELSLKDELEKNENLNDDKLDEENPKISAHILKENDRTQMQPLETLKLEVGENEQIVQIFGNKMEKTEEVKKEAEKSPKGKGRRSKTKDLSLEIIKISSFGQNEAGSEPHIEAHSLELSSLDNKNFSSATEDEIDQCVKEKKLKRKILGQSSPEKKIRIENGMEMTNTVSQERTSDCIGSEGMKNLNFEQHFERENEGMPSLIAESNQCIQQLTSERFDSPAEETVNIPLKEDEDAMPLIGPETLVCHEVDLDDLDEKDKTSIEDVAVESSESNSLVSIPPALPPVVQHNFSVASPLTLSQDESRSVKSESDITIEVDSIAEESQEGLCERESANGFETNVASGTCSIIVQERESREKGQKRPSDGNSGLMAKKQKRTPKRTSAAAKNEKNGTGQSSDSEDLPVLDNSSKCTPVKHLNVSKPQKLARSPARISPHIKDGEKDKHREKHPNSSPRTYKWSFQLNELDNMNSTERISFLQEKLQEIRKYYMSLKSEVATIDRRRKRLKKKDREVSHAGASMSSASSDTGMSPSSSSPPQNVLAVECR

T4: ZGPAT 120-268 zf-CCCH+TUDOR (domain begin residue: 120, domain end residue: 268), Q8N5A5
T4 chain: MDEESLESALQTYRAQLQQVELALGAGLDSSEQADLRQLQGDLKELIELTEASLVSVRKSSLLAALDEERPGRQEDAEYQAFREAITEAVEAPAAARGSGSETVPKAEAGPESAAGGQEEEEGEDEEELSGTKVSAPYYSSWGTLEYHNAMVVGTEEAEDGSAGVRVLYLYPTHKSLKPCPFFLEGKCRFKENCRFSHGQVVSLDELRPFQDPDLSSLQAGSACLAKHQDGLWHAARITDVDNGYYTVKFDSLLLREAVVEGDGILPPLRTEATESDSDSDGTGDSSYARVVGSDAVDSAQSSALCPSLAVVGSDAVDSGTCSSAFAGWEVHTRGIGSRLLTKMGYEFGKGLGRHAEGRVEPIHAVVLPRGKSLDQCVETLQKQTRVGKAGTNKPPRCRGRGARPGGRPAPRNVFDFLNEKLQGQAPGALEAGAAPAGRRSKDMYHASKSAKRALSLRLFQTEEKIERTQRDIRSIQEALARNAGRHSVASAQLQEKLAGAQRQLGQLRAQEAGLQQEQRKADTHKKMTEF

T5: TDRD1 261-449 TUDOR (domain begin residue: 261, domain end residue: 449), Q9BXT4
T5 chain: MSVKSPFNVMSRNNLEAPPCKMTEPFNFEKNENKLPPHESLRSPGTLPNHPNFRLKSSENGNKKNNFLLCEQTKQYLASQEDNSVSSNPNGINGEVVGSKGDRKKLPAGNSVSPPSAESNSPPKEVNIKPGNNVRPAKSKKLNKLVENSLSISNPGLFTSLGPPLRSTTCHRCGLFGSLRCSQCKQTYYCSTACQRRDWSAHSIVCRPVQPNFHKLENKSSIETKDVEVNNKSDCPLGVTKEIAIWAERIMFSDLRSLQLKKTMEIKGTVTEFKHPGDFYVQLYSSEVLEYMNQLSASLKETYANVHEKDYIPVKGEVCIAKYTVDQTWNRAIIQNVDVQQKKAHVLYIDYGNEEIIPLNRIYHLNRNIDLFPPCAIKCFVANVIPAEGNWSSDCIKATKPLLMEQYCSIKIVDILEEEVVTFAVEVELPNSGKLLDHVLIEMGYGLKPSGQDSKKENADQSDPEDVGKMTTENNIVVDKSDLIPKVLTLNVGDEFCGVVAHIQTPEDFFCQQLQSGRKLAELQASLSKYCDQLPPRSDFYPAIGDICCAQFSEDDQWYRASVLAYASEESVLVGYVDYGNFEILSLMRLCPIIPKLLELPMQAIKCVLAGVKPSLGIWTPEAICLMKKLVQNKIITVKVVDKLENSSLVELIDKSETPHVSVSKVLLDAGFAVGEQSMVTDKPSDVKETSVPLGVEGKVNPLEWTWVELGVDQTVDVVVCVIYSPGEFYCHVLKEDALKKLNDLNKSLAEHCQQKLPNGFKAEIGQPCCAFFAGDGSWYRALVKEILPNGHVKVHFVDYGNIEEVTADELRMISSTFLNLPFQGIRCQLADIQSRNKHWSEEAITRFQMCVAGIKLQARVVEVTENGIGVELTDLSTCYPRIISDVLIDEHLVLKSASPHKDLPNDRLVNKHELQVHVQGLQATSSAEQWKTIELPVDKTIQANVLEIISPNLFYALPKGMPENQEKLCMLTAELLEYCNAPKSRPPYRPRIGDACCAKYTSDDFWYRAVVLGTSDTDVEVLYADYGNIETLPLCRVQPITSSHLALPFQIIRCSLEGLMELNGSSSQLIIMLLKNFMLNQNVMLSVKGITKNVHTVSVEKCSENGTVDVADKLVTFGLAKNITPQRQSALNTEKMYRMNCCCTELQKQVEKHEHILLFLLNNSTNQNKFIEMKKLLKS

B1: unnamed (peptide)
chain: YQMQQWQFSPEIWLNM
B2: unnamed (peptide)
chain: MYDEWHMPDSYEVVVQ
B3: unnamed (peptide)
chain: DVTWWSERAQATLVMM
B4: unnamed (peptide)
chain: WVMPGMEELNIFENMF
B5: unnamed (peptide)
chain: MLHDGWLMPGMTHSVN
B6: unnamed (peptide)
chain: EQLEPWLMPGQSQLFG
B7: unnamed (peptide)
chain: DYMSHLFDTMSGVQFQ

biological target: CBX3 109-173 Chromo_shadow (domain begin residue: 109, domain end residue: 173), Q13185; test: phage ELISA signal ratio (GST-PRM binding over GST background); higher = stronger binding of peptide-phage to the PRM
Sequence (Q13185 whole entry, the tested form may be a part): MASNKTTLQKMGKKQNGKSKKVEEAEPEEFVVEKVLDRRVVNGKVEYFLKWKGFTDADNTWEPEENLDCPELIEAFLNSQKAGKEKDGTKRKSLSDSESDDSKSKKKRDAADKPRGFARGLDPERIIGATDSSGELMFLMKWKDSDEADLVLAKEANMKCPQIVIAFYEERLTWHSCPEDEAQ
Method: (§1)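 Phage-displayed random hexadecapeptides (Cys-free, flanked by invariant Gly linkers, fused to the M13 P8 major coat protein) were selected over 5 rounds against GST-fused human PRM domains. Individual clones from rounds 4-5 were tested by phage ELISA, and positive clones binding the target but not GST were sequenced. Values are the ELISA signal ratio of target over background (GST); the background signal is given separately.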

Row | Binder | phage ELISA signal ratio
1 | B1 | 7.79

Biological target: T1, ALDOA 1-364 Glycolytic (domain begin …
Test: as above
Method: as §1

Row | Binder | phage ELISA signal ratio
2 | B2 | 19.3

Biological target: T2, BTN1A1 285-479 SPRY (domain begin …
Test: as above
Method: as §1

Row | Binder | phage ELISA signal ratio
3 | B3 | 12.4

Biological target: T3, ARID4A 568-634 Tudor-knot (domain begin …
Test: as above
Method: as §1

Row | Binder | phage ELISA signal ratio
4 | B4 | 3.49
5 | B5 | 8.8
6 | B6 | 9.13
7 | B7 | 6.29

Biological target: T4, ZGPAT 120-268 zf-CCCH+TUDOR (domain …
Test: as above
Method: as §1

Row | Binder | phage ELISA signal ratio
8 | B5 | 4.63

Biological target: T5, TDRD1 261-449 TUDOR (domain begin …
Test: as above
Method: as §1

Row | Binder | phage ELISA signal ratio
9 | B7 | 8.02

From the supplement of paper PMC7724964
